Inconclusive results are not listed. Calls of active or inactive are those of the source. The call rests on the fitted dose curve; in most records, active means well fitted activation curve with a large enough effect in the signal ratio, with a control signal flat (not every such curve was filed as active); inconclusive means small, poorly fitted or top-dose-only effect, or a change in a side signal; inactive means flat fitted curve, though single readings scatter; the % refers to the signal ratio.
Experiment: Confirmation Concentration-Response Assay for Cell signaling CRE-BLA (Fsk stim)
Settings: CHO CRE-bla reporter (cAMP response element driving beta-lactamase), NKH477 EC10 stim, FRET ratio; series mostly up to 38.3 µM; activation: at the top concentration
From the text: NIH Molecular Libraries Screening Centers Network [MLSCN] NIH Chemical Genomics Center [NCGC] MLSCN Grant: 1X01MH079867-01 Assay Provider: Marshall W. Nirenberg, U.S. National Heart, Lung and Blood Institute CRE beta-lactamase Assay Overview Memories persist for different lengths of time, from seconds or minutes to a lifetime. There are two kinds of memory: short-term memory (STM) and long-term memory (LTM). STM lasts for minutes to hours, which maybe mediated by modifications of molecules involved in synaptic functions. LTM lasts for days or longer, and may be due to the formation of new synapses or restructuring of existing synapses. LTM, but not STM, requires gene transcription and synthesis of proteins. CREB (cyclic-AMP Responsive Element Binding Protein) is one of the candidates plays an important role for enhancement of some types of LTM. CREB, a family of transcription factors, regulates the transcription of genes containing cAMP Responsive Elements (CRE). CRE is a nucleotide sequence often found in the promoter regions of genes that are binding sites for CREB. Using a beta-lactamase reporter-gene under control of cAMP responsive element, a cell-based assay [CellSensor(TM) CRE-bla CHO developed by Invitrogen Corp.] was used to measure forskolin-induced signaling. The selected compounds were measured for their ability to modulate positively the action of EC10 NKH 477, a water soluble forskolin, on reporter gene activity. Compounds were screened in a titration series in 1536-well format. Positive modulators were identified based on the AC50 values derived from the screening data.
NCGC Assay Protocol Summary 2000 cells/5uL in Opti-MEM medium containing 0.5% dialyzed FBS, 0.1 mM NEAA, 1 mM sodium pyruvate and 10 mM HEPES was dispensed into 1536-well plates and cells were cultured at 37 degrees Celsius overnight. Next day 23 nL of compounds or DMSO were delivered to each well using a pin tool, and 1uL of EC10 level of NKH 477, or EC100 level of IBMX, a PDE inhibitor, in the present of NKH 477, or assay medium was added. And then the plates were incubated at 37 degrees Celsius for 3 hours. 1 uL of CCF4-dye mixture was added to each well. After incubated at room temperature for 2 hours the plates were measured on an EnVision plate reader at Excitation 405nm, Emission1=460nm and Emission 2=530nm. The %Activity was determined from the ratio of 460nm/530nm. Keywords: NIH Roadmap, MLSCN, MLSMR, qHTS, NCGC, CRE, beta-lactamase reporter-gene assay.

Compound | Potency | activation
Cn1c(C(=O)N2CCC3(CC2)OCCO3)cc2c(=O)n(C)c3ccccc3c21 | 25.1 µM (active) | –
Cn1c(O)c(C=NCCOc2ccc(Cl)cc2)c(=O)n(C)c1=O | 15.8 µM (active) | –
CC(C)C(=O)N1CCN(CCN=Cc2c(O)n(C)c(=O)n(C)c2=O)CC1 | – | -11.5% (inactive)
COc1cc2c(c(OC)c1OC)-c1ccc(OC)c(=O)cc1[C@@H](NC(C)=O)CC2 | 5.01 µM (active) | –

Source: PubChem BioAssay AID916 (National Center for Advancing Translational Sciences (NCATS), 2007)
